# Screens deposited in PubChem by Buhrlage Lab, Dana-Farber Cancer Institute and Novartis Institutes for BioMedical Research (Cambridge, Mass).
# An excerpt weighted towards active compounds, which were near 11% of everything screened.
# USP17 inh = human USP17-like deubiquitinase inhibition; A8MUK1; purified USP17, Ub-rhodamine cleavage fluorescence, 3 h; inhibition, % at 50 µM; hit rate 6.5% among 47,000
# USP28 block = blocks human USP28 ubiquitin-rhodamine cleavage. Q96RU2. purified USP28, Ub-rhodamine cleavage fluorescence, 30 min. inhibition, % at 25 µM. hit rate 3% among 47,000. AID 1645857
# USP30 inh = inhibitors of human USP30 deubiquitinase. purified USP30, Ub-rhodamine cleavage fluorescence. inhibition, % at 25 µM. hit rate 5.3% among 47,000. AID 1645860
# Numbers without * were called inactive; x = not tested or not shown. Rule as the data show it: active = inhibition above about 30%; inactive = the rest.
SMILES,USP17 inh,USP28 block,USP30 inh
CCc1nc(SCCO)c2oc3ccccc3c2n1,-3.8,-3.8,-13.4
Cc1noc(-c2ccc(=O)n(Cc3cccc(C(F)(F)F)c3)c2)n1,-1.3,4.1,-7.7
O=C(CSc1cn(Cc2cccc(F)c2)c2ccccc12)Nc1ccccc1C(F)(F)F,11.0,12.8,17.9
COC(=O)c1ccc(NC(=O)c2ccc(COc3cc(Cl)ccc3Cl)cc2)cc1,47.5*,15.0,14.4
CC(=O)Nc1ccc(C(=O)OCc2cc(=O)n3c4c(sc3n2)CCCC4)cc1,37.1*,23.7,22.2
CC1CCN(c2cc(-n3cnc(C(=O)N4CCCCC4)c3)ncn2)CC1,-2.7,51.0*,-3.9
CCCOc1c(Br)cc(C(=O)Nc2ccccc2OC)cc1OC,16.3,11.3,10.3
CC1(c2ccc3c(c2)OCO3)NC(=O)N(CC(=O)c2c[nH]c3ccccc23)C1=O (centres undefined),-1.4,2.9,-31.1
O=C(Nc1ccc(N2CCN(c3ccccc3)C2=O)nc1)C1CCCC1,2.1,-2.1,0.3
COc1cc(OC)nc(N2CCC(C(=O)NCc3ccc(Cl)cc3)CC2)n1,23.7,-4.2,27.0
O=C(O)C(c1c[nH]c2cc(Br)ccc12)N1CCCCCC1 (centres undefined),-1.0,-12.9,5.5
COc1cc(O)cc2c1C(=O)OC(C)CCCCCCC2 (centres undefined),39.8*,23.8,37.5*
Cc1ccc(-n2c(-c3cccs3)cn3c4c(=O)n(C)c(=O)n(C)c4nc23)cc1,35.9*,-3.7,-2.4
COc1ccc(-c2cc3nc([C@H](C)NC(=O)COc4cccc(F)c4)nn3cn2)cc1,16.9,-4.7,28.3
Cc1cc(C)nc(-n2nc(C)c(C#N)c2NC(=O)c2ccccc2)n1,20.9,-24.8,-36.8
O=c1oc2ccccc2cc1S(=O)(=O)c1ccccc1,28.8,1.1,15.4
COc1cc(NC(=O)Cc2ccc3c(c2)OCCO3)c(OC)cc1Cl,28.4,22.1,44.6*
COc1ccc2nc(Nc3ncc4c(n3)CCCC4=O)nc(C)c2c1,37.7*,12.5,51.6*
O=C(Cn1cnc2ccccc21)N1CCc2ccccc21,33.8*,5.0,-7.6
Cn1c(=O)c2c(nc3n(-c4ccc(F)cc4)c(-c4ccc(Br)cc4)cn23)n(C)c1=O,5.7,0.0,0.9
Cn1c(=O)[nH]c(=O)c2c1nc(N1CCN(c3cccc(Cl)c3)CC1)n2CCSc1ncccn1,-29.1,-9.8,-57.1
CC(C)C(NC(=O)c1ccccc1Cl)C(=O)OCC(=O)NCc1ccc2c(c1)OCO2 (centres undefined),-5.4,-2.6,-0.4
Cc1cc(NC(=O)Cn2c(=O)n(Cc3ccco3)c(=O)c3ccc(C(=O)NCCc4ccccc4)cc32)n[nH]1,82.4*,84.3*,73.6*
O=C(Cn1c(=O)n(CCCC(=O)NC2CCN(Cc3ccccc3)CC2)c(=O)c2ccccc21)NCCC1=CCCCC1,4.1,0.3,0.1
CCOc1ccccc1NC(=O)c1cc(-c2ccncc2)n[nH]1,-21.1,x,x
SMILES,USP17 inh,USP28 block,USP30 inh
CC(NC(=O)c1ccccc1)c1nc(-c2ccc(S(=O)(=O)N3CCCC3)cc2)no1 (centres undefined),43.5*,15.9,16.8
CCCNC(=O)c1cc(-c2ccc(C)cc2)n(C2CCS(=O)(=O)C2)n1 (centres undefined),1.6,-0.1,10.1
O=C1CO[C@H](c2ccc(NC(=O)c3cc(F)cc(F)c3)cc2)[C@@H](CO)N1,23.6,1.6,19.3
O=C(CSc1nnc(CNC(=O)c2ccccc2F)o1)Nc1ccc(Br)cc1,32.6*,8.3,-0.1
Cc1cccc(C(=O)N2CCOCC(Cc3ccc4[nH]ncc4c3)C2)n1 (centres undefined),7.3,3.7,11.1
Cc1cccc(CNC(=O)c2ccc(N3C(=O)C(C)CS3(=O)=O)cc2)c1 (centres undefined),-6.9,-0.1,0.0
COc1cccc(CN2C[C@H]3CCN(C(=O)c4ccn[nH]4)CC[C@H]3S2(=O)=O)c1,0.1,1.8,-0.3
O=C(COc1ccc(Cl)cc1)Oc1ccc(-n2cnnn2)cc1,-0.7,4.8,15.5
Cc1ccc(-c2nc(-c3ccccc3)c(S(=O)(=O)CC(=O)Nc3ccc(F)c(Cl)c3)[nH]2)cc1,24.3,18.5,43.8*
Cc1ccc(N2CCCn3c2nc2c3c(=O)n(CCCc3ccccc3)c(=O)n2C)cc1,-0.5,1.1,14.4
CCOc1cc2[nH]c(=O)n(CC3CCC(C(=O)NCCc4c[nH]c5ccccc45)CC3)c(=O)c2cc1OCC (centres undefined),22.6,-6.1,37.0*
COc1cc2nc(CN3CCN(c4ccc(O)cc4)CC3)[nH]c(=O)c2cc1OC,40.6*,-2.3,-48.1
O=C(Nc1ccccc1Cl)c1nn(C2CCS(=O)(=O)C2)c2c1CCCC2 (centres undefined),4.7,-0.2,0.0
COc1ccc(C)cc1S(=O)(=O)Nc1cnc(N2CCCC2)nc1,-5.3,-0.6,0.4
O=S(=O)(/C=C/c1ccccc1)N1CCN(Cc2nnc(-c3ccccc3)o2)CC1,7.1,10.0,10.5
CCN1C[C@@]23CN(C(=O)NCCc4ccc(OC)cc4)C[C@@H](C[C@@H]2S1(=O)=O)O3,6.0,12.7,14.5
CCOc1ccc(-c2ccc3nnc(SCC(=O)Nc4cccc(C(C)=O)c4)n3n2)cc1,61.5*,43.4*,47.8*
O=C(Nc1ccccc1)C1CCN(c2cnc(N3CCCCC3)nc2)CC1,21.4,-5.7,-93.9
CC(C)CC1OCC2(COC(=O)Nc3ccccc3)COC(CC(C)C)N12 (centres undefined),7.7,9.3,6.9
O=C(CCn1c(=S)oc2ccccc21)Nc1ccc(O)c(-c2nc3ccccc3o2)c1,-5.5,-15.5,-47.3
CC12C(=O)N(CCc3ccccc3)CC(=O)N1CCc1c2[nH]c2ccccc12 (centres undefined),2.8,4.1,4.1
COc1cc(C(=O)Nc2ccccc2Cc2ccccc2)cc(OC)c1OC,32.1*,3.6,36.4*
CCc1nc(N2CCCC2=O)sc1C(=O)N1CCN(c2ccc(C(C)=O)cc2)CC1,-23.8,-11.7,-18.2
COc1ccc2cc(CN(C(=O)Nc3ccccc3)C3CCCCC3)c(=O)[nH]c2c1,0.0,0.8,-6.1
Cc1ccc(C(CNC(=O)c2ccccc2)N2CCCCC2)o1 (centres undefined),11.3,4.7,8.1
SMILES,USP17 inh,USP28 block,USP30 inh
COC(=O)c1c(NC2CCC(C)CC2)c2cc(F)ccc2[nH]c1=O (centres undefined),-13.0,-7.6,0.0
O=C(Cn1c(=O)n(Cc2ccco2)c(=O)c2ccc(C(=O)NC3CCCC3)cc21)NCc1ccco1,55.0*,27.8,-14.9
COc1ccc(S(=O)(=O)c2nnn(-c3cccc(OC)c3)c2C)cc1,-11.4,0.1,-12.9
CCc1cc(C2CCCN2C(=O)C23CC4CC(CC(C4)C2)C3)on1 (centres undefined),5.1,-4.9,14.5
c1cncc(-c2cnc3sc(NCc4ccc5c(c4)OCO5)nn23)c1,61.1*,86.9*,100.7*
CN(C(=O)CSc1nnnn1-c1ccccc1)c1ccccc1,7.8,3.3,18.7
Cc1nnc(-c2ccc3ccn(CC(=O)N4CCCc5ccccc54)c3c2)o1,85.9*,x,x
Cc1cc(C)nc(SCc2cc(=O)n3[nH]c(C)c(-c4ccccc4)c3n2)n1,-4.7,22.6,46.2*
OC(CN1CCN(Cc2ccc3c(c2)OCO3)CC1)c1ccccc1 (centres undefined),4.1,-5.2,-3.5
Cc1nnc(-c2ccc3ccn(CC(=O)NC4CCCC4)c3c2)o1,-10.9,-8.3,1.8
CCc1nn2c(S(=O)(=O)N3CCN(c4ccccc4)CC3)c(C)nc2s1,6.3,8.2,38.7*
